TIM10 inh: inhibits growth of TIM10 yeast strain; S. cerevisiae TIM10 strain growth, BacTiter-Glo luminescence, 24 h; inhibition, % at 10 µM; hit rate 1.4% among 330,000;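 active = inhibition of 40% or more at the single tested concentration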;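 note: wild-type TIM10 isogenic control strain grown at permissive 25 °C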
PfHsp90 yeast 2: reduces growth (ATP signal) of yeast expressing P. falciparum Hsp90. inhibition, % at 9.4 µM. S. cerevisiae expressing PfHsp90, BacTiter-Glo ATP, 48 h; yeast lacking PDR1 and PDR3 efflux regulators. hit rate 0.32% among 310,000. AID 504621;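 active = every replicate shows inhibition above about 80%, whatever the replicate mean, limit read from the data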;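 note: 0% = DMSO neutral controls and 100% = 20 µM radicicol positive controls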
tim23-1 inh: tim23-1 yeast growth inhibition. hit rate 1.3% among 330,000. S. cerevisiae tim23-1 growth, BacTiter-Glo luminescence, 24 h. inhibition, % at 20 µM;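 active = growth inhibition of the mutant yeast at or above 50%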;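 note: temperature-sensitive mutant grown at 25 °C; plate controls were DMSO-treated mutant yeast for no effect and medium wells lacking yeast for full effect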
tim10-1 inh: tim10-1 yeast growth inhibition | S. cerevisiae tim10-1 ts strain growth, BacTiter-Glo, 24 h | inhibition, % at 20 µM | hit rate 2.2% among 330,000 | AID 463190;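 active = inhibition of at least 40%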;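 note: mutant grown at 25 °C; 0% = DMSO wells with yeast and 100% = wells holding no yeast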
V-ATPase pHluor: yeast V-ATPase proton transport regulation by pHLuorin. S. cerevisiae, pHLuorin cytosolic pH fluorescence. response, % at 10 µM. hit rate 0.37% among 350,000; in the data active = response mostly above about 7.3%, no sharp cut-off; inactive = mostly below about 5.4%; note: actives read high
tim10-1 conf: confirmation of tim10-1 mutant yeast growth inhibitors; hit rate 56% among 7,400; inhibition, % at 20 µM; AID 463213; S. cerevisiae tim10-1 ts strain growth, BacTiter-Glo, 24 h; shares compounds with tim10-1 inh;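 active = inhibition of yeast growth at or above a set limit in either of two repeat tests at 20 µM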;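 note: tim10-1 mutant grown at permissive 25 °C to find synthetic lethal compounds; 0% = DMSO yeast wells and 100% = medium wells without yeast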
* = called active by the depositor; nt = not tested or not shown. In the library only some 3.7% were active in any assay of this set; here they are far more common.

SMILES	TIM10 inh	PfHsp90 yeast 2	tim23-1 inh	tim10-1 inh	V-ATPase pHluor	tim10-1 conf
CC(=O)COC(=O)c1cc(-c2ccc(C)cc2)nc2ccccc12	35	-1	25	37	2	nt
COCCCNC(=S)N/N=C/c1ccc(OC)cc1	27	-1	30	25	-4	nt
O=C(c1noc2c1CCc1ccccc1-2)N1CCCc2ccccc21	2	-3	40	42*	0	24
Cc1noc(C)c1S(=O)(=O)N(C)C[C@H]1Oc2ccc(NC(=O)Cc3ccccc3)cc2C(=O)N([C@H](C)CO)C[C@@H]1C	2	1	10	11	2	nt
COc1cccc(-c2nn(-c3ccccc3)cc2CN(C)C(C)c2ccncn2)c1 (stereo unspecified)	16	8	33	44*	-2	22
Cc1cc(C)cc(NC(=O)CSc2nc3nc(C)cc(C)n3n2)c1	-7	-5	1	-7	1	nt
COc1ccc(C2/C=C\CN(C(=O)OCC3c4ccccc4-c4ccccc43)CC(=O)N2Cc2cccc(F)c2)cc1 (stereo unspecified)	4	-18	24	17	-3	nt
COc1cc(/C=N/NC(=O)c2cc(-c3ccccc3)nc3ccccc23)ccc1O	12	-23	23	41*	-2	31
CC(=O)N1CCc2cc(S(=O)(=O)NCC(=O)NCc3ccc(Cl)cc3)ccc21	-11	20	10	12	6	nt
COc1ccc(C2=NN(C(C)=O)CC2c2cccc([N+](=O)[O-])c2)cc1 (stereo unspecified)	4	-6	34	43*	1	-11
O=C(/C=C/c1ccco1)NCC1COc2ccccc2O1 (stereo unspecified)	9	2	-3	2	0	nt
Fc1ccc(-c2nnn3c2nc(NCc2ccccc2)c2ccccc23)cc1	-12	1	0	0	-8	nt
O=C(CSCC(=O)Nc1ccccc1)N/N=C/c1c(O)ccc2ccccc12	38	-14	-13	42*	1	16
COc1ccc(OCc2cc(C(=O)N3CCN(C4CCCC4)CC3)no2)c(Cl)c1	22	12	27	43*	-3	33*
Cc1ccc(N2CN=C(c3ccccc3)NC2=S)cc1	4	-16	23	44*	4	1
O=C(CNC(=O)c1cccs1)OCC(=O)c1ccccc1	12	-12	7	9	1	nt
CC(C)(C)OC(=O)CC[C@@H](C(=O)N1CCN(C(=O)OC(C)(C)C)CC1)n1cc(C(Cc2ccc(O)cc2)NC(=O)OC(C)(C)C)nn1 (stereo partly specified)	9	19	17	4	6	nt
CC1S/C(=N/N=C/c2ccco2)N(Cc2ccc(F)cc2)C1=O (stereo unspecified)	16	-19	22	15	-1	nt
COC(=O)c1ccc(-n2nc(C(F)(F)F)c3c2-c2ccoc2CC3)cc1	20	-25	30	41*	-3	26
O=c1[nH]c(=O)c2[nH]c(=S)[nH]c2[nH]1	nt	-51	nt	nt	11	nt
CC(=O)c1cccc(NS(=O)(=O)c2ccc3c(c2)N(C(C)=O)CCO3)c1	-6	1	-1	3	-5	nt
O=C(Oc1c(CN2CCOCC2)cc(Cl)c2cccnc12)c1ccccc1	36	6	42	51*	0	20
CCn1cc(Br)c(C(=O)Nc2ccc(C(=O)OC(C)C)cc2)n1	38	-94	42	41*	-2	34*
CC(=O)c1cccc(NC(=S)NCCC2=CCCCC2)c1	27	-20	21	40	0	28
COc1ccc2c(c1)CCC/C2=N\Nc1nc(C(=O)NN)cs1	25	nt	28	41*	-2	38*
SMILES	TIM10 inh	PfHsp90 yeast 2	tim23-1 inh	tim10-1 inh	V-ATPase pHluor	tim10-1 conf
COc1ccccc1Oc1ccc2c(c1)C(=O)N(CC1CCCO1)C2=O (stereo unspecified)	3	-2	3	1	-2	nt
CCc1ccccc1N(C(=O)c1ccco1)C(C(=O)NC1CCCC1)c1cccnc1 (stereo unspecified)	-4	0	15	13	-4	nt
CCC(=O)N1CCN(c2ccccc2NC(=S)NC(=O)c2ccco2)CC1	32	-9	43	34	-1	nt
COc1cccc(CN(C)C(=O)CNC(=O)c2ccc(-c3ccccc3)cc2)c1OC	9	-1	25	-28	-7	nt
OCCNc1ncnc2c1sc1nc(N3CCOCC3)c3c(c12)CCC3	18	-43	35	49*	2	25
O=C(NCc1ccccc1)c1c(O)c2cccc3c2n(c1=O)CCC3	4	15	-4	-16	-1	nt
CC(C)N(C(=S)Nc1cccc(C(F)(F)F)c1)C(C)c1ccccn1 (stereo unspecified)	3	nt	40	43*	6	26
CSc1ccccc1NC(=O)C1CC(c2c(F)cccc2Cl)=NO1 (stereo unspecified)	33	22	47	46*	-2	56*
CC(=O)Nc1ccc(C(=O)OCCCOC(=O)c2ccc(NC(C)=O)cc2)cc1	-2	-9	8	3	0	nt
Cc1ccc(F)c([C@H]2[C@@H]3C=CCC[C@@]3(C)C(=O)N2Cc2ccccc2)c1	40	nt	47	45*	1	42*
Cc1ccc(/C=C/C(=O)c2c(C)cc(C)[nH]c2=O)cc1	31	nt	27	43*	0	38*
Cc1cc(O)c2/c(=N\N)c(-c3csc(C)n3)coc2c1	4	-6	12	-10	-1	nt
Cc1cc(N=Nc2ccc(Cl)cc2)cc(CN2CCCC2)c1O	25	-4	25	44*	0	27
COc1ccccc1CC(=O)N(CCC1=CCCCC1)c1c(N)n(Cc2ccccc2)c(=O)[nH]c1=O	1	nt	19	-1	1	nt
CC(=O)Nc1ccc(C(=O)OCCc2ccccc2)cc1	16	-3	46	42*	2	33*
Cc1ccc(F)cc1NC(=S)NCCc1ccccc1	21	-6	-1	45*	1	24
O=C(CCC(NC(=O)OCc1ccccc1)C(=O)OCc1ccccc1)NCC(=O)OCc1ccccc1 (stereo unspecified)	14	4	20	19	2	nt
Cc1ccc(NC2CCCN(C(=O)CSc3ccccn3)C2)cc1C (stereo unspecified)	9	16	18	12	-1	nt
CCCNC(=S)Nc1ccc(F)cc1F	9	-13	-8	12	-1	nt
O=C(NCc1ccc2c(c1)OCO2)NC12CC3CC(CC(C3)C1)C2	31	11	43	41*	1	30*
